Compound activity: PubChem, National Center for Advancing Translational Sciences (NCATS)
IL-1B inflam inh = qHTS for Inhibitors of Inflammasome Signaling: IL-1-beta AlphaLISA Primary Screen; THP-1 LPS/ATP IL-1B secretion, AlphaLISA, 16 h; active compounds read low; activity change, % at 57.5 µM; hit rate 4.7% among 360,000; in the data active = activity change below about -50%; inconclusive = mostly about -30% to -49%
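Secreted IL-1B measured by AlphaLISA bead assay after 16 h compound exposure of THP-1 cells; compounds (final up to 57.5 uM) added 1 h before LPS (250 ng/mL) and ATP (1.25 mM) stimulation; lower signal means less secretion.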
DT40 TDP1 CPT = qHTS for Inhibitors of human tyrosyl-DNA phosphodiesterase 1 (TDP1): qHTS in cells in presence of CPT | AID 686979, 2013 | Potency, µM (doses to about 46.2 µM), usual class: inhibitors | chicken DT40 Tdp1-/-;hTDP1 cells + 20 nM CPT, ATP luminescence, 48 h | hit rate 12% among 420,000; also: nearly all actives have a fitted effect of over 55% in size
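Chicken DT40 Tdp1-/- cells complemented with human TDP1, 400 cells/well, exposed to compounds plus 20 nM camptothecin for at least 48 h at 37 C; viability read as ATP content by CellTiter-Glo luminescence.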
TDP1 cell noCPT = qHTS for Inhibitors of human tyrosyl-DNA phosphodiesterase 1 (TDP1): qHTS in cells in absence of CPT. DT40 Tdp1-/- hTDP1 cells, no CPT, ATP luminescence, 48 h. Potency, µM (highest dose often 46.2 µM), hits mostly inhibitors. hit rate 15% among 420,000. AID 686978, 2013; also: nearly all actives have a fitted effect of over 55% in size
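Growth kinetics read by CellTiter-Glo luminescence after ≥48 hr at 37 °C. Cells: DT40 Tdp1-/- stably carrying human TDP1, 400 per well, compound exposure in the absence of CPT (DMSO vehicle).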
HT1080-NT tox = qHTS for induction of synthetic lethality in tumor cells producing 2HG: qHTS for the HT-1080-NT fibrosarcoma cell line; HT-1080-NT fibrosarcoma viability, CellTiter-Glo ATP luminescence, 48 h; hit rate 1.6% among 360,000; Potency, µM (top dose mostly 46.1 µM), most hits filed as cytotoxic;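 also: NT is the 2HG producing partner of a matched IDH1 knockdown line; nearly all actives have a fitted effect of over 55% in size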
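Compounds were tested in concentration-response format on HT-1080-NT cells for 48 hours at 37 degrees C. Cell viability came from CellTiter-Glo luminescence; curves were classified by r2, response magnitude and activity.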
ALOX12 inh = Primary qHTS assay for inhibitors of human arachidonate 12S-lipoxygenase (ALOX12): Round 2. Potency, µM (series often up to 108 µM), most hits filed as inhibitors. hit rate 1.1% among 580,000. purified 12hLO, xylenol orange hydroperoxide absorbance. Polyunsaturated fatty acid lipoxygenase ALOX12 (Homo sapiens), P18054. AID 1671190, 2021
Target sequence (P18054 whole entry, looked up): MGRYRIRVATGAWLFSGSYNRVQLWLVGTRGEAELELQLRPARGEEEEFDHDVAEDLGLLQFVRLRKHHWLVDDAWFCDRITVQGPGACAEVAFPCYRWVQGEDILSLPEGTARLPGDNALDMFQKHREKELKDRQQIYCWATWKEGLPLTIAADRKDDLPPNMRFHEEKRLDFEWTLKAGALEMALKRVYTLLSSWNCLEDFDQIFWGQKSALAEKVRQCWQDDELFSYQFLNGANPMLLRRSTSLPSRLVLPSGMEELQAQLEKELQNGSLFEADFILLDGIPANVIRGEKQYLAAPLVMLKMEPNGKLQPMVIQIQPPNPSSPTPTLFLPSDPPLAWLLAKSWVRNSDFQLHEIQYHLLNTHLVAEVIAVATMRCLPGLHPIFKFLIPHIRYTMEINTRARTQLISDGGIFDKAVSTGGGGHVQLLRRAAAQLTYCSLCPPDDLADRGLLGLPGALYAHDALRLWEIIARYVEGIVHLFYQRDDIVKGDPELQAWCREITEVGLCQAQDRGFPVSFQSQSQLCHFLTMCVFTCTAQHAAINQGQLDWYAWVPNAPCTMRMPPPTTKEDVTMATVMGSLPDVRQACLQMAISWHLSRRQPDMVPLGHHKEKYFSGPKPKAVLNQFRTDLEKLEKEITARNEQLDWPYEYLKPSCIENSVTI
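Purified human 12hLO (150 nM final) in 25 mM Hepes, 0.01% Triton X-100, pH 7.0 was preincubated 15 min at room temperature with compound. Then 40 uM arachidonic acid was added, 30 min. Hydroperoxide was read by Fe-XO absorbance ratio 573/405 nm.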
HT1080 IDH1KD tx = qHTS for induction of synthetic lethality in tumor cells producing 2HG: qHTS for the HT-1080-IDH1KD cell line. HT-1080 IDH1 knockdown viability, ATP luminescence, 48 h. hit rate 2% among 360,000. Potency, µM (doses to about 46.1 µM), most hits filed as cytotoxic
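Viability of IDH1-knockdown HT-1080 fibrosarcoma cells was assessed by CellTiter-Glo after 48 h at 37 °C with titrated compound; concentration-effect curves were classified by fit quality and response size.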
Hits are given with their value; - = inactive; ? = inconclusive; . = not tested or not shown; ! = not active in a repeat; [ ] = another dose, or the depositor's remark. Shown is part of a subset that was picked to be rich in hits. Unless noted, calls follow the shape of the dose curve; as a rule, active = well fitted curve in the direction sought with a large enough effect; inconclusive = small, poorly fitted or top-dose-only effect, or another doubt; inactive = no such curve, though single readings can be large; an effect the other way counts as inactive or inconclusive.

SMILES | IL-1B inflam inh | DT40 TDP1 CPT | TDP1 cell noCPT | HT1080-NT tox | ALOX12 inh | HT1080 IDH1KD tx
COc1ccc(-c2noc3ccccc23)cc1 | . | . | . | . | - | .
CC1CCN(S(=O)(=O)c2ccc3c(c2)N(CC(=O)NCCc2ccc(Cl)cc2)C(=O)CO3)CC1 | . | . | . | . | - | .
Cc1cc(C)c(C#N)c(SCS(=O)Cc2ccccc2)n1 (configuration not stated) | - | - | - | - | - | ?
O=S(=O)(c1ccccc1)c1nc(-c2cccs2)oc1SCc1ccccc1Cl | . | ? | ? | . | - | .
COc1ccccc1-c1nnc(NC(=O)CCS(=O)(=O)c2ccccc2)o1 | -81 | 23µM | 18µM | ? | - | -
Cc1ccc(C(=O)COC(=O)C(Cc2c[nH]c3ccccc23)NC(=O)c2ccc(C(C)(C)C)cc2)cc1 (configuration not stated) | . | 18µM | 23µM | . | ? | .
Cc1c(Cl)cccc1NC(=S)NC1CCCC1 | - | - | - | - | ? | -
COc1ccc(N2CC3CCC(C2)N3[S+](C)(=O)[O-])cc1 | . | . | . | . | -[6.33 µM] | .
Cc1cc(C)c(NC(=O)c2ccc(CNS(=O)(=O)c3cc(C(F)(F)F)ccc3Cl)cc2)c(C)c1 | - | 20.6µM | 16.4µM | - | - | -
OCCCNc1cc(-c2ccccc2)nc2cc(-c3ccc(F)cc3)nn12 | -90.5 | 8.2µM | 5.17µM | ? | - | ?
CCc1ccc(OCC(=O)NC(NC(=S)Nc2ccccc2C)C(Cl)(Cl)Cl)cc1 (configuration not stated) | - | ? | ? | 16µM | - | ?
COc1nccnc1NC1CCN(S(=O)(=O)c2ccccc2)CC1 | . | . | . | . | - | .
O=Nc1c(O)[nH]c2c(F)cccc12 | - | - | - | - | - | -
COc1ccc(-c2nc(-c3nonc3N)no2)cc1OC | . | . | . | . | - | .
Cc1noc(C)c1C(=O)OCC(=O)Nc1c(F)cccc1F | - | 16.4µM | 18.4µM | - | - | -
O=C(Cc1ccc(Cl)cc1)N1CCC(n2cc(-c3nc(-c4ccccc4)no3)nn2)CC1 | . | . | . | . | - | .
Cc1cc(C(=O)Nc2nc(-c3ccc(C)c(C)c3)c(C)s2)no1 | . | . | . | . | - | .
Cc1ccc(Nc2cc(C(=O)NC3CCC(C)CC3)c3ccccc3n2)cc1C (configuration not stated) | . | . | . | . | - | .
CCOc1ccc(-c2c(C)sc3nc[nH]c(=O)c23)cc1 | - | ? | 16µM | - | - | -
COc1ccc(/C(N)=N/OC(=O)c2ccc3c(c2)OCO3)cc1OC | -62.1 | 20.6µM | ? | ? | - | -
COc1ccc(CN[C@H]2[C@H](O)[C@@H](N3CCN(C)CC3)[C@@H]3OC[C@H]2O3)cc1 | . | . | . | . | - | .
CC(C)C(=O)N1CCN(c2nc(-c3ccc(Cl)cc3)cs2)CC1 | - | 23µM | 13µM | - | - | ?
Cc1nn(C)c2c(=O)n(CC(=O)NCc3ccccc3Cl)ccc12 | . | . | . | . | - | .
COc1ccccc1-c1c(C)nn2c(N3CCN(c4cccc(Cl)c4)CC3)cc(C)nc12 | . | - | - | . | - | .
COC(=O)c1ccccc1NC(=S)NC(NC(=O)COc1ccccc1)C(Cl)(Cl)Cl (configuration not stated) | -77 | - | - | - | ? | -
SMILES | IL-1B inflam inh | DT40 TDP1 CPT | TDP1 cell noCPT | HT1080-NT tox | ALOX12 inh | HT1080 IDH1KD tx
COc1cc(OC)c(-n2nnc(-c3nc(-c4ccc(C)cc4)no3)c2C)cc1Cl | . | . | . | . | - | .
O=C(NC(Cc1c[nH]c2ccccc12)C(=O)Nc1ccc(OC(F)(F)F)cc1)c1cccs1 (configuration not stated) | -68 | ? | ? | ? | - | 21µM
COc1ccc(C2c3ccc(O)cc3Oc3ncn4nc(-c5ccccn5)nc4c32)cc1OC (configuration not stated) | - | 23.1µM | 18.4µM | - | - | -
CC(C)(C)C(=O)Nc1c(NC2CCCC2)c2ccccc2oc1=O | . | . | . | . | - | .
CCOC(=O)c1c(C)nc2sc3c(=O)n(-c4ccc(C(C)=O)cc4)cnc3c2c1-c1ccc(OC)cc1 | - | - | 16µM | - | - | -
COc1cccc(C2C=C(c3ccc(C)cc3)Nc3c(C(=O)Nc4ccc(F)cc4)cnn32)c1OC (configuration not stated) | . | ? | 18.4µM | . | - | .
CC1=C(C(=O)N(C(C)C)C(C)C)CC(CC(=O)NC2CC2)C(=O)N1CCC1=CCCCC1 (configuration not stated) | - | 16µM | ? | - | - | -
CN(C)c1nc2cc(Cl)ccc2cc1CN(Cc1ccc2c(c1)OCO2)C(=O)c1ccoc1 | . | -[9.04 µM] | - | . | - | .
Cc1[nH]n(-c2ccc(Cl)cc2)c(=O)c1N=Nc1cccnc1 | - | 18µM | 16µM | - | - | -
COc1ccccc1C(=O)NC(=O)COC(=O)Cc1ccccc1[N+](=O)[O-] | - | ? | ? | - | - | -
CCOc1ccc(CNS(=O)(=O)c2ccc3[nH]c4c(c3c2)CCCC4)cc1OC | . | ? | 23µM | . | ? | .
CN1CCN(CCCNC(=O)c2ccc(/C=C3\Sc4ccccc4N(Cc4ccc(F)cc4)C3=O)cc2)CC1 | -76.5 | ? | 16.4µM | - | - | -
COC(=O)C1=C(C)NC(=O)CC1c1ccccc1F (configuration not stated) | - | - | - | - | - | -[9.24 µM]
COc1cc(/C=C(\C#N)c2nc3ccccc3[nH]2)cc(I)c1OC | . | . | . | . | - | .
CC(=O)N1/C(=C/c2ccc(N(C)C)cc2)C(=O)c2ccccc21 | -95.0 | 0.517µM | 0.461µM | 3.26µM | - | ?
COC(=O)[C@H]1[C@@H]2C[C@H]3c4[nH]c5ccccc5c4CCN3C[C@@H]2CC[C@@H]1O | . | - | - | . | ? | .
COc1ccc(-n2nnc3c(=O)n(Cc4nc(-c5ccccc5C)no4)cnc32)cc1 | . | . | . | . | - | .
COC(=O)C(CNC(=O)c1ccc(F)cc1)Cc1ccc(F)cc1 (configuration not stated) | . | . | . | . | - | .
O=C(C[C@H]1C/C=C\C[C@H](NC(=O)OCC2c3ccccc3-c3ccccc32)C(=O)O[C@@H](c2ccccc2)CNC1=O)NCCO | - | 9.2µM | 10.3µM | - | - | -
O=C(O)CCC(=O)Nc1ccc2[nH]cc(C(C(=O)O)N3CCN(c4ccc(F)cc4)CC3)c2c1 (configuration not stated) | . | . | . | . | - | .
O=C(CCCCn1c(=O)c2ccccc2n(Cc2ccc(F)cc2Cl)c1=O)NCc1ccco1 | - | 18µM | 15µM | ? | - | ?
CCc1cccc(NC(=O)c2cc(-c3ccc[nH]3)n[nH]2)c1 | . | . | . | . | 22.4µM | .
COc1ccc2c(c1)CCN=C2C[C@H]1CN(C(=O)c2ccc(C#N)cc2)CC[C@H]1CC(=O)O | . | . | . | . | 63µM | .
O=C(C1=C[C@@H](c2coc3ccccc3c2=O)C[C@@H](OCc2ccc(CO)cc2)O1)N1CCCCCCC1 | - | 11.6µM | ? | - | . | -
